Measurements reported in PubChem BioAssay.
The source made the active and inactive calls. Cut-off read from the data, not from the text of the source, unless noted: active = nuclear beta-catenin stimulation mostly above about 4.2% (no sharp cut-off); inactive = mostly below about 10%.

Columns and labels:
[1] = stimulators of nuclear beta-catenin in C2C12, primary screen, imaging, WNT3A-conditioned medium, mouse C2C12, NPC library (AID 1117326); details: stronger effect = higher value; note: reference of the scale not given here
[2] = stimulators of insulin release from INS-1E, primary screen, cell-based, 5 mM glucose, NPC library (AID 1117329;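 active = compound raises insulin release from rat beta cells at 5 mM glucose, no numeric limit stated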; note: reference of the scale not given here); details: rat INS-1E insulin secretion, at 10 µM, stronger effect = higher value
[3] = growth inhibition of GSK3B-pretreated HCT116 cells – cell-based, CellTiter-Glo, 0.2 to 20 µM (AID 1117336;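 active = compounds lowering colon cancer cell viability after pretreatment blocking the GSK3B kinase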); details: HCT116 viability after GSK3B inhibitor, at 20 µM, stronger effect = higher value
[4] = inhibition of endothelial tube formation, primary screen, imaging, VEGF stimulated, CD31 staining, tube area, NPC library (AID 1117340;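 active = compound that reduces growth-factor-driven endothelial tube area in a mixed cell culture, no cutoff stated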); details: VEGF-stimulated ADSC/ECFC co-culture, at 10 µM, stronger effect = higher value
[5] = glucagon-like peptide 1 release enhancers, primary assay, NCI-H716 cell line, NPC library (AID 1117341;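 active = compound raises GLP1 secretion from the human gut endocrine cells, with no numeric limit stated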; note: reference of the scale not given here); details: NCI-H716 cells, at 10 µM, stronger effect = higher value
[6] = HCT116 colon cancer cell growth inhibition, primary screen, CellTiter-Glo luminescence, NPC library (AID 1117342;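 active = compounds that lower survival of HCT116 colon cancer cells in the luminescence readout, no numeric limit stated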); details: at 20 µM (top of the series)
[7] = CellTiter-Glo luminescent readout of SW480 viability loss, NPC library primary (AID 1117343;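 active = compounds that lower viability of the colon cancer cells in the luminescence readout, with no numeric limit stated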); details: CellTiter-Glo luminescence; at 20 µM (top of the series)
[8] = decreased DLD-1 cellular survival, CellTiter-Glo luminescent readout, NPC compound collection, primary HTS (AID 1117346;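 active = compounds that lower survival of DLD-1 colon cancer cells in the luminescence readout, no cutoff given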); details: DLD-1 viability, CellTiter-Glo luminescence; at 20 µM (top of the series)

SMILES | nuclear beta-catenin stimulation ([1]; at 10 µM) | nuclear beta-catenin stimulation ([1]; stimulation, at 2 µM) | insulin secretion stimulation [2] | viability decrease [3] | tube area decrease [4] | GLP1 secretion stimulation [5] | inhibition of viability [6] | viability decrease (inhibition) [7] | viability decrease (inhibition) [8]
CCN(CC)C(=O)C1CN2CCc3cc(OC)c(OC)cc3C2CC1OC(C)=O (centres undefined) | -1.5% (inactive) | 1.3% | 3.5% (inactive) | -0.1% (inactive) | 1.2% (inactive) | 10.9% (inactive) | 17.1% (inactive) | 6.1% (inactive) | -4.5% (inactive)
Oc1cc(O)cc(O)c1 | -0.5% (inactive) | 2.8% | -1.3% (inactive) | -20.3% (inactive) | -14.9% (inactive) | -1.7% (inactive) | -0.5% (inactive) | 21.1% (inactive) | -3.4% (inactive)
CC(=O)SC[C@@H](Cc1ccccc1)C(=O)NCC(=O)OCc1ccccc1 | -0.9% (inactive) | 0.5% | -1.4% (inactive) | -9.8% (inactive) | 18.9% (inactive) | -4.5% (inactive) | -2% (inactive) | -6.1% (active) | -5.9% (inactive)
CCN(CC)C(=O)[C@]1(c2ccccc2)C[C@H]1CN | -2.4% (inactive) | -0.9% | 10.5% (inactive) | -13.1% (inactive) | -15.6% (inactive) | 3.7% (inactive) | -3.6% (inactive) | 7% (inactive) | 3.4% (inactive)
CCCCNC(=O)NS(=O)(=O)c1ccc(N)cc1 | 1.6% (inactive) | 0.7% | 0.4% (inactive) | 2.75% (inactive) | -10.5% (inactive) | 1.9% (inactive) | 1.4% (inactive) | 27.3% (inactive) | 8.7% (inactive)
O=C1CC[C@H](C(=O)N2CCCCC2)N1 | 1.7% (inactive) | 1% | 0.8% (inactive) | 8.8% (inactive) | 87.3% (active) | 0.9% (inactive) | 0.8% (inactive) | -22% (inactive) | 0.1% (inactive)
O=C(O)c1ccc(OCCN2CCCCC2)cc1 | -1% (inactive) | -0.1% | -2.35% (inactive) | 2.1% (inactive) | 4.5% (inactive) | 4% (inactive) | -8.6% (inactive) | -5.5% (inactive) | 0.5% (inactive)
Oc1ccc(Cl)cc1Sc1cc(Cl)ccc1O | 4.4% (inactive) | 0% | 4.5% (inactive) | 100% (active) | 101% (active) | 47.3% (active) | 102% (active) | 122% (active) | 103% (active)
Cc1ncc(CO)c(C=O)c1O | -0.2% (inactive) | 0.6% | 2.8% (inactive) | -8.9% (inactive) | -6.1% (inactive) | -2.6% (inactive) | 13.3% (inactive) | 24.3% (inactive) | -1.4% (inactive)
Cc1cc(O)cc2c1O[C@](C)(CCC[C@H](C)CCC[C@H](C)CCCC(C)C)CC2 | -1.3% (inactive) | -2% | 3.8% (inactive) | 12.5% (inactive) | 6.7% (inactive) | 0% (inactive) | 14.3% (inactive) | -12.8% (inactive) | -10.9% (inactive)
Cc1ccc(/C=N/n2c(-c3ccccc3)csc2=S)cc1 | 1.7% (inactive) | -0.8% | 5% (inactive) | 50.3% (active) | 18.4% (inactive) | 0.3% (inactive) | 16.7% (inactive) | 56% (active) | 37.1% (inactive)
Cc1ccc(O)c(-n2nc3ccccc3n2)c1 | -0.7% (inactive) | -0.3% | -1.4% (inactive) | 8.75% (inactive) | -28.1% (inactive) | 4.2% (inactive) | -0.8% (inactive) | 40.7% (inactive) | 13.8% (inactive)
CCOc1cc(OCC)c(C(=O)CCC(=O)O)cc1OCC | -1.4% (inactive) | 0.2% | 0.5% (inactive) | -11.3% (inactive) | 3.4% (inactive) | -1.3% (inactive) | 11.4% (inactive) | 0.4% (inactive) | 3.7% (inactive)
Cc1ncc(C[n+]2csc(CCOP(=O)(O)O)c2C)c(N)n1 | 0.8% (inactive) | -0.6% | -0.4% (inactive) | -15.6% (inactive) | -8.2% (inactive) | 1% (inactive) | -0.4% (inactive) | -13.2% (inactive) | 17.1% (inactive)
COc1cc(S(N)(=O)=O)cc(C(=O)O)c1OC | -0.6% (inactive) | 3.5% | 1.2% (inactive) | 16.8% (inactive) | -3.6% (active) | -1% (inactive) | 23.4% (inactive) | 18.9% (inactive) | -9.9% (inactive)
CCCCCCCCCCCCCCCCCC(=O)OCC(O)CO (centres undefined) | -0.4% (inactive) | 1.7% | 2.1% (inactive) | 1% (inactive) | -4.1% (inactive) | -0.3% (inactive) | 2.77% (inactive) | -13.8% (inactive) | -7.2% (inactive)
